According to PubChem BioAssay (NCATS):
Values joined by “and” are separate entries in the source; they are usually repeats but may differ in a detail not shown here. Equal entries are not always repeated. Inconclusive results are not listed. A call without a number means that no potency is given here. The source holds several records for some structures; these can differ, active in one and inactive in another. Active and inactive are the calls of the source. Unless noted, calls follow the shape of the dose curve; as a rule, active = well fitted curve in the direction sought with a large enough effect; inconclusive = small, poorly fitted or top-dose-only effect, or another doubt; inactive = no such curve, though single readings can be large; an effect the other way counts as inactive or inconclusive.

Assays:
[1] = biological target: Calcium and integrin-binding protein 1 (Homo sapiens) (UniProt Q99828); test: Primary qHTS for Identification of Calcium Integrin Binding Protein 1 (CIB1) Competitor (AID 1508620);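 also: GST tagged CIB1 binding a fluorescein labelled alphaIIb integrin peptide tracer; top concentration of the series differs between compounds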
Calcium and integrin-binding protein 1 (Homo sapiens), sequence (Q99828 whole entry, looked up): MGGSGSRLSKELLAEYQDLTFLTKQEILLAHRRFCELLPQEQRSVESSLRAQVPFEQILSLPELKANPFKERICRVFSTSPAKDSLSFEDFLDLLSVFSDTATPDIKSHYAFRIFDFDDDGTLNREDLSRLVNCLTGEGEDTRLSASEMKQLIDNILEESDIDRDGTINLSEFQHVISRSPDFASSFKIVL
Method in brief: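 CIB1-GST (1 uM final) and compound incubated 15 min at room temperature before adding FITC-alphaIIb peptide tracer (100 nM final). Competition for binding read by fluorescence polarization (ex 480, em 540) after another 15 min at room temperature.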

[2] = Primary qHTS for small molecule stabilizers of the endoplasmic reticulum resident proteome: Secreted ER Calcium Modulated Protein (SERCaMP) assay (AID 1508630)
Method in brief: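 GLuc-SERCaMP-expressing SH-SY5Y cells, pretreated 16 h with compound, are challenged with thapsigargin to empty ER calcium stores; after 4 h, coelenterazine is added directly to the medium and luminescence is imaged.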

[3] = Primary qHTS for inhibitors of nuclear receptor binding SET domain protein 2 (NSD2) in an isogenic RCH-ACV NSD2 p.E1099K mutant (9B) (AID 1645876); also: nearly all actives have a fitted effect of over 70% in size; also: potency is read from the fitted curve at half-maximal effect
[4] = biological target: Cytochrome P450 2D6 (Homo sapiens) (UniProt P10635); test: Cytochrome P450 family 2 subfamily D member 6 (CYP2D6) small molecule antagonists: luciferase biochemical (cell-free) qHTS assay (AID 1645840; active = well fitted curve in the direction sought with a large enough effect in the repeat runs; an effect the other way counts as inactive or inconclusive; also: series mostly up to about 57 µM; nearly all actives have a fitted effect of over 55% in size)
Cytochrome P450 2D6 (Homo sapiens), sequence (P10635 whole entry, looked up): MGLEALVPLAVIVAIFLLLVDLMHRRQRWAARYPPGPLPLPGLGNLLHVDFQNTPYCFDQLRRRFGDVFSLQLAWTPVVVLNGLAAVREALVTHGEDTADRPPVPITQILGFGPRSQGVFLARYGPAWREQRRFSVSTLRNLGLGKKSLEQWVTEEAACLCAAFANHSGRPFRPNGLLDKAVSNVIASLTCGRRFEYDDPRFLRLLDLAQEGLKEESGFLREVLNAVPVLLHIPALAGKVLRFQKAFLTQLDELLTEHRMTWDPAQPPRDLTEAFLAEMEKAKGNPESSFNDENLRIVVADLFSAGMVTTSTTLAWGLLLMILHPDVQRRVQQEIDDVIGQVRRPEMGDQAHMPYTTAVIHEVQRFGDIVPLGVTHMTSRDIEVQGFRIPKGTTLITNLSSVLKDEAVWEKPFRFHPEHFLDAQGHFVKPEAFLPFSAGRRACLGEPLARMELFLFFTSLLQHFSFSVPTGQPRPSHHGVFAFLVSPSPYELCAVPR
Method in brief: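 P450-Glo luminescent screen: recombinant CYP2D6 enzyme–proluciferin substrate mix preincubated with compound 10 min at room temperature, then NADPH regeneration added for 1 h at room temperature. Detection reagent added for 20 min; luciferin light read as relative luminescence units.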

[5] = Primary qHTS for inhibitors of nuclear receptor binding SET domain protein 2 (NSD2) in an RCH-ACV wild type WT cells (2C) (AID 1645877); also: nearly all actives have a fitted effect of over 70% in size; also: potency is read from the fitted curve at half-maximal effect
[6] = biological target: Cytochrome P450 2C9 (Homo sapiens) (UniProt P11712); test: Cytochrome P450 family 2 subfamily C member 9 (CYP2C9) small molecule antagonists: luciferase biochemical (cell-free) qHTS assay (AID 1645842; active = well fitted curve in the direction sought with a large enough effect in the repeat runs; an effect the other way counts as inactive or inconclusive; also: nearly all actives have a fitted effect of over 55% in size; also: potency is read from the fitted curve at half-maximal effect)
Cytochrome P450 2C9 (Homo sapiens), sequence (P11712 whole entry, looked up): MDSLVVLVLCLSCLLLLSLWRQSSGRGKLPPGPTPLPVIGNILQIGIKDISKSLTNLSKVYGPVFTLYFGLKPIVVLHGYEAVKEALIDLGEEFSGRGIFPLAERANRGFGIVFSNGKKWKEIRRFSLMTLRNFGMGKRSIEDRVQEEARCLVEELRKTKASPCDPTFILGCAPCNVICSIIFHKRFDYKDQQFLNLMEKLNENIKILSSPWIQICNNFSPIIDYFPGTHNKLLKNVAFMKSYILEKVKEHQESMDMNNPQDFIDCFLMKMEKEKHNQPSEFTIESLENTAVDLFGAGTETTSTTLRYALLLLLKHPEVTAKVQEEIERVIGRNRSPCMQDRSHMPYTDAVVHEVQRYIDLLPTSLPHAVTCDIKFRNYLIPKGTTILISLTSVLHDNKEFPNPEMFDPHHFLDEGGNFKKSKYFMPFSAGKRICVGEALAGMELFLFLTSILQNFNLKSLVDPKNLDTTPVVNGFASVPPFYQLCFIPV
Method in brief: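 Luminescence, after 20 min with luciferin detection reagent, reflected CYP2C9 turnover during a 1 h NADPH-driven reaction at 37C. Enzyme-substrate mix contained 0.4% bovine serum albumin and was preincubated with compound 10 min at room temperature.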

[7] = biological target: N-terminal Xaa-Pro-Lys N-methyltransferase 1 (Homo sapiens) (UniProt Q9BV86); test: Confirmatory qHTS for Inhibitors of N-terminal methyltransferase 1 (NTMT1): MTaseGlo Assay (AID 1645874); also: nearly all actives have a fitted effect of over 65% in size; also: potency is read from the fitted curve at half-maximal effect
N-terminal Xaa-Pro-Lys N-methyltransferase 1 (Homo sapiens), sequence (Q9BV86 whole entry, looked up): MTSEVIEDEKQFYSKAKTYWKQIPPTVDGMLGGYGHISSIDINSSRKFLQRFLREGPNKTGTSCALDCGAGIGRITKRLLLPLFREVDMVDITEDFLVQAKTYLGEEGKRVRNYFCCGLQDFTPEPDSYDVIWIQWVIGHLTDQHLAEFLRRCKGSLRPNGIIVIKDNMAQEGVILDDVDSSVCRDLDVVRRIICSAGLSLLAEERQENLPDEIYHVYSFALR
Method in brief: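 Preincubation of NTMT1 (125 nM) plus SAM (100 uM) with test compounds lasted 15 min; methylation of 1 uM SPKRIA then proceeded 30 min in the dark at room temperature. Luciferase signal reported SAH produced.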

Structure (SMILES) | outcome [1] | Potency [2] | Potency [3] | Potency [4] | Potency [5] | Potency [6] | Potency [7]
COc1cc(F)c(F)c(Nc2ccc(I)cc2F)c1NS(=O)(=O)C1(C[C@H](O)CO)CC1 | inactive | inactive | 18.3 µM (active) and 20.9 µM (active) | – | – | – | –
CC1(C)CNc2cc(NC(=O)c3cccnc3NCc3ccncc3)ccc21 | inactive | inactive | inactive | – | – | – | –
CC(C)OC(=O)C1=CN(C(=O)c2ccc(F)c(F)c2)CC(C)(C)c2c1[nH]c1ccccc21 | inactive | inactive | inactive | inactive | inactive | – | –
CCCS(=O)(=O)Nc1ccc(F)c(C(=O)c2c[nH]c3ncc(-c4ccc(Cl)cc4)cc23)c1F | inactive | inactive | 18.4 µM (active) and inactive | – | – | – | –
O=c1[nH]c(-c2ccc(C(F)(F)F)cc2)nc2c1CSCC2 | inactive | inactive | inactive | inactive | inactive | 19 µM (active) | –
Oc1cccc(-c2nc(N3CCOCC3)c3oc4ncccc4c3n2)c1 | inactive | inactive | 0.118 µM (active) | – | – | – | –
Cc1c(CCOc2ccc(C(=O)O)cc2)c2cc(Cl)ccc2n1C(c1ccccc1)c1ccccc1 | inactive | inactive | inactive | – | – | – | –
NC(=O)C1CCCc2c1[nH]c1ccc(Cl)cc21 (stereo not given) | inactive | inactive | inactive | – | – | – | –
C[C@@H]1CN(Cc2ccc(F)cc2)[C@@H](C)CN1C(=O)c1cc2c(C(=O)C(=O)N(C)C)cn(C)c2cc1Cl | inactive | inactive | – | – | – | 7.56 µM (active) | –
COc1ccc(-c2oc3cc(OC)ccc3c2C(=O)c2ccc(C#N)cc2)cc1 | inactive | inactive | – | – | – | 7.56 µM (active) | –
CS(=O)(=O)c1ccc(C(=O)Nc2ccc(Cl)c(-c3ccccn3)c2)c(Cl)c1 | inactive | inactive | inactive | – | inactive | – | –
Cc1cnc(Nc2ccc(OCCN3CCCC3)cc2)nc1Nc1cccc(S(=O)(=O)NC(C)(C)C)c1 | inactive | inactive | 1.83 µM (active) and 2.35 µM (active) | – | – | – | –
NC(=O)c1ccc(I)c([N+](=O)[O-])c1 | inactive | inactive | 18.6 µM (active) | – | – | – | –
c1ccc(-c2nn3c(c2-c2ccnc4cc(OCCN5CCOCC5)ccc24)CCC3)nc1 | inactive | inactive | 16.6 µM (active) | – | – | – | –
COc1cc2c(cc1OC)CN(CCc1ccc(NC(=O)c3cccc4c(=O)c5cccc(OC)c5[nH]c34)cc1)CC2 | inactive | inactive | inactive | – | inactive | 3.01 µM (active) | 35.5 µM (active)
CC(C)(N)C(=O)N[C@H](COCc1ccccc1)C(=O)N1CCC2(CC1)CN(S(C)(=O)=O)c1ccccc12 | inactive | inactive | 16.3 µM (active) and 26.3 µM (active) | – | 14.5 µM (active) and 14.8 µM (active) | inactive | –
O=C(c1cc(Cc2n[nH]c(=O)c3ccccc23)ccc1F)N1CCN(C(=O)C2CC2)CC1 | inactive | inactive | 6.61 µM (active) | – | – | – | –
CCCn1c(=O)c2[nH]c(C34CC5CC3C[C@@H](C5)C4)nc2n(CCC)c1=O | inactive | inactive | inactive | – | – | – | –
O=C(NOC[C@H](O)CO)c1ccc(F)c(F)c1Nc1ccc(I)cc1F | inactive | inactive | inactive | – | inactive | 16.9 µM (active) | –
CC[C@@H](C)[C@H](NC(=O)[C@H](CC1CCCCC1)NC(=O)c1ccno1)C(=O)N1CCC2(CCc3ccccc32)CC1 | inactive | inactive | inactive | inactive | inactive | inactive | –
CO[C@@H]1[C@H](N(C)C(=O)c2ccccc2)C[C@H]2O[C@]1(C)n1c3ccccc3c3c4c(c5c6ccccc6n2c5c31)C(=O)NC4 | inactive | inactive | 1.3 µM (active) and 1.05 µM (active) | – | – | – | –
OCCn1cc(-c2cnc3nnn(Cc4ccc5ncccc5c4)c3n2)cn1 | inactive | inactive | inactive | inactive | inactive | – | inactive
